Autofluor counter – counter-screen for toxin protease inhibitors: compound fluorescence. compound autofluorescence counterscreen, microsphere flow cytometry; active compounds read high. 360,000 compounds, 3.1% hits. fluorescence intensity (concentration not given with the values); in the data active = fluorescence intensity above about 16000; inconclusive = no clear call, values can overlap the other calls
BoNT A protease – inhibitors of Botulinum neurotoxin A light chain protease. multiplex microsphere protease substrate cleavage, flow cytometry. inhibition, % at 10 µM. 360,000 compounds, 0.17% hits; note: plate controls were buffer without enzyme for full effect and enzyme alone for no effect
BoNT-F LC inh – blocks Botulinum neurotoxin F light chain protease | Multiplex microsphere protease cleavage assay, flow cytometry | inhibition, % at 10 µM | 360,000 compounds, 0.22% hits | AID 588497; in the data active = inhibition above about 35%, passing the limit was not always enough; inconclusive = no clear call, values can overlap the other calls; note: plate controls were buffer without enzyme for full effect and enzyme alone for no effect
Anthrax LF inh2 – anthrax lethal factor protease inhibition; P15917; 360,000 compounds, 0.12% hits; multiplex microsphere protease cleavage assay, LF; inhibition, % at 10 µM; note: plate controls were buffer without enzyme for full effect and enzyme alone for no effect
Target sequence (P15917 whole entry, looked up): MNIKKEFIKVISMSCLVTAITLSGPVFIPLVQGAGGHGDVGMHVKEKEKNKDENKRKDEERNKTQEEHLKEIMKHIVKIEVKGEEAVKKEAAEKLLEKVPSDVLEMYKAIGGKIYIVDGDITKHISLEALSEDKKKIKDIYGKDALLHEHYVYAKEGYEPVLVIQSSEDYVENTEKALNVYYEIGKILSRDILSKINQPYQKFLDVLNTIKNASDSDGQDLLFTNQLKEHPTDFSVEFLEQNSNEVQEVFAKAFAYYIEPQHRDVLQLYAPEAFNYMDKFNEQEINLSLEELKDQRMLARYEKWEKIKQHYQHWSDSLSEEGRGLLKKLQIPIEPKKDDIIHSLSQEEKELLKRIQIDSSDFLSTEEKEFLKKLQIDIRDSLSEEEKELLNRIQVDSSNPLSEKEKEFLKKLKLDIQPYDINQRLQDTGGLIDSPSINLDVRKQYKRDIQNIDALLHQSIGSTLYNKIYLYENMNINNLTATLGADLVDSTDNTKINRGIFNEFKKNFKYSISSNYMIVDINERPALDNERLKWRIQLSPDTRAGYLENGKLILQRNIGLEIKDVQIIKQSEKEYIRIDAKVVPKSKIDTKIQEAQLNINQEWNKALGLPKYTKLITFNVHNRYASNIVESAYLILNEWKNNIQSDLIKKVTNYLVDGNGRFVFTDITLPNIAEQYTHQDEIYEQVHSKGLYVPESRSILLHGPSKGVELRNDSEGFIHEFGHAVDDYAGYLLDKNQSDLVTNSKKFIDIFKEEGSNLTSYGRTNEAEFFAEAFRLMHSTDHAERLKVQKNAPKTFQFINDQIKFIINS
An asterisk follows results filed as active; ? = inconclusive. In the library only some 3.5% were active in any assay of this set; here they are far more common. Cut-off read from the data, not from the text of the source, unless noted: active = inhibition above about 30%; inconclusive = no clear call, values can overlap the other calls; inactive = below that.

SMILES	Autofluor counter	BoNT A protease	BoNT-F LC inh	Anthrax LF inh2
CCn1c(CNC(=O)c2ccccc2Br)nnc1SCC(=O)NC1=NCCS1	3747	1	-10	-5
CCC1Oc2ccc(C)cc2N(Cc2cccc(C)c2)C1=O (stereo not drawn)	17288*	?	-7	-2
Cc1ccc(-n2ncc3c(=O)n(CC#N)cnc32)cc1	20625*	0	-2	-1
CNc1c([N+](=O)[O-])cnn1-c1ccccc1Cl	23635*	0	0	-1
COc1ccc(-n2c(SCC(=O)C(C)(C)C)nc3ccsc3c2=O)cc1	4040	-2	-4	6
CC1Cc2ccccc2N1c1ncnc2c1nnn2Cc1ccccc1Cl (stereo not drawn)	4737	0	11	-3
COc1cc(/C=C2\N=C(C)OC2=O)cc(OC)c1OC	2955	-4	4	-5
Cc1ccc(OCCNC(=O)c2cccc(S(=O)(=O)NCc3ccccc3)c2)cc1	6824	1	0	-1
CCN(CC)c1ccc(/C=C2\CCC(/C=C(\C#N)C(=O)Nc3ccccc3F)=C2N2CCOCC2)cc1	3080	40*	-18	9
COc1ccc(C)cc1NC(=O)CN1C(=O)COc2ccc(C)cc21	3642	0	?	-28
Cc1ccc(CC(C)(O)CC(C)(O)Cc2ccc(C)cc2)cc1 (stereo not drawn)	3100	-1	-17	0
NS(=O)(=O)c1ccc(N/C=C\C(=O)c2ccc(F)cc2)cc1	3191	-1	-6	-4
O=C(Nc1nnc(C2CCCO2)s1)c1ccc(Br)cc1 (stereo not drawn)	23157*	0	0	-4
COc1cccc(CCC2C(=O)CCCC2=O)c1	3962	-1	-9	-4
CCC(C)(C(=O)NC1CCCCC1)N(C(=O)CNC(C)=O)c1c(C)n(C)n(-c2ccccc2)c1=O (stereo not drawn)	3852	1	-6	-3
N#Cc1nc(Nc2cccc(Cl)c2)c2ncn(C3CCCC3)c2n1	3679	0	1	7
Cc1ccccc1[C@H](NC1c2ccccc2C=Cc2ccccc21)P(=O)(c1ccccc1)c1ccccc1	6411	0	1	13
Cc1ccc(NC(=O)NC(=O)CSc2nnnn2C)c(C)c1	20545*	0	0	-1
COc1ccc(CC(=O)N2CCN(C(=O)Cc3ccc(OC)cc3)CC2)cc1	5477	-5	?	-5
CC(NC(=O)CNC(=O)c1cccs1)c1cccc(C(F)(F)F)c1 (stereo not drawn)	6312	-3	-4	-2
O=C(c1cccs1)N1CCN(CCCc2ccccc2)CC1	21596*	-2	-4	-2
CCOC(=O)c1c(C)c(C(=O)NCc2ccc3c(c2)OCO3)c(C)n1C	16759*	-2	-8	-2
CC(C)[C@H](NC(=O)NCc1ccc(Cl)cc1)C(=O)O	23334*	-2	0	1
CCOC(=O)N1CCN(C(=O)c2oc3ccc(S(=O)(=O)N4CCCCC4)cc3c2C)CC1	18639*	4	7	-10
CCN(CC)CCN1C(=O)C(=O)/C(=C(/O)c2c(C)[nH]c(C(=O)OC)c2C)C1c1ccc(OC)cc1 (stereo not drawn)	12135	-6	-20	-5
SMILES	Autofluor counter	BoNT A protease	BoNT-F LC inh	Anthrax LF inh2
O=C(c1ccccc1)N1N=C(c2ccccc2)CC1c1ccc2nccnc2c1 (stereo not drawn)	11224	1	7	0
O=C(CC1C(=O)NCCN1C(=O)Nc1ccccc1)Nc1ccc2c(c1)OCO2 (stereo not drawn)	2326	0	1	-7
Cc1ccccc1NC(=O)c1csc2c1CCCC2	20804*	-3	-4	-4
O=C(CCc1ccc(S(=O)(=O)NCCc2ccccc2)cc1)N1CCN(Cc2ccc3c(c2)OCO3)CC1	21187*	1	0	-5
O=C(CSc1ncn(-c2ccccc2)n1)N1CCN(c2ccccc2)CC1	4608	1	10	2
Cc1ccccc1NC(=S)NC(=O)CCc1ccccc1	19923*	-1	-3	4
COCCN(C(=O)c1csnn1)C(C(=O)NC1CCCC1)c1ccccc1F (stereo not drawn)	3767	-1	-17	-8
Cc1ccc(N(CC(=O)NCc2ccccc2)C(=O)c2csnn2)cc1	4383	0	9	-1
Cc1ccc(C(=O)O/N=C2\CC3CCC2(C)C3(C)C)cc1 (stereo not drawn)	21254*	?	1	-3
COC(=O)c1sc(=S)n(-c2cccc(Cl)c2)c1N	26583*	-9	-11	-2
CCN1C(=O)/C(=C\c2nc3ccccc3c(=O)n2-c2ccccc2)c2ccccc21	2059	-2	-19	-3
CCCS(=O)(=O)c1nnnn1-c1cccc(OC)c1	19154*	1	0	-1
CC1=C(C(=O)Nc2ccc(Cl)cc2)C(c2cccs2)n2nnnc2N1 (stereo not drawn)	23559*	?	-3	-2
O=c1c2c([nH]c3ccccc13)CCCCC2	4745	-2	-3	-1
C(=N\Nc1nc(N2CCOCC2)nc(N2CCOCC2)n1)/c1cccnc1	22356*	0	0	2
O=C(O)CN1C(=O)S/C(=C\c2cccnc2)C1=O	4571	0	-1	-3
Cn1c(N)c(C(=O)COC(=O)/C=C/c2cccc(Cl)c2)c(=O)n(C)c1=O	3735	-1	-9	-11
CC(C)(C)c1cnnn1-c1ccc(C=O)cc1	24224*	-3	-4	-4
CC1Oc2ccccc2N(Cc2ccccc2Cl)C1=O (stereo not drawn)	23481*	-1	-2	-2
CC1(C)N(OCc2ccccc2)C(=O)C(=O)N(OCc2ccccc2)C1(C)C	20720*	?	8	-13
CN(C)C=NC(=O)c1[nH]c2ccc(Cl)cc2c1-c1ccccc1	4192	2	-13	8
CC(C)Cc1cc(C(=O)O)c2ccccc2n1	18252*	-9	-12	-3
Cc1ccc2c(c1)CCCN2C(=O)c1cccs1	20191*	-2	-4	2
COc1cc(C(=O)Nc2ccc(S(=O)(=O)N3CCc4ccccc43)cc2)cc(OC)c1OC	18077*	-2	-3	0
CCc1cccc(N=c2c([N+](=O)[O-])nn(-c3ccc(Cl)cc3)n2O)c1	22799*	1	-1	-5
SMILES	Autofluor counter	BoNT A protease	BoNT-F LC inh	Anthrax LF inh2
CCC(C)[C@H](NC(=O)[C@@H]1Cc2c([nH]c3ccccc23)C2c3ccccc3C(=O)N21)C(=O)NCC1CCCO1 (stereo partly drawn)	5298	0	4	2
CCC1(C)Cc2ccccc2-c2nc(NCCO)n(-c3ccc(C)cc3)c(=O)c21 (stereo not drawn)	4643	0	-6	0
CCc1ccc(NC(=O)[C@H](Cc2ccccc2)NC(=O)C2CCN(C(=O)[C@@H](N)CC(C)C)CC2)cc1	3960	0	-9	-6
CCN1C(=O)CC(c2ccco2)Sc2ccccc21 (stereo not drawn)	17133*	-3	-8	-4
COC(=O)c1ccc(OCC(=O)c2ccccc2OC)cc1	20757*	?	5	-7
COc1cc(/C=N/NC(=O)CSc2cc(C)c(Br)cc2C)ccc1O	4113	1	-3	-4
Cc1nn(Cc2ccc(Cl)c(Cl)c2)c(C)c1NC(=O)c1noc2c1CCCCC2	17489*	?	-9	0
O=C(NCCc1ccccc1)c1ccc(CS(=O)(=O)Cc2ccccc2F)o1	18882*	3	5	3
Cc1ccc(-n2ncc3c2CC(C)(C)CC3NC(=O)CCc2c(C)noc2C)cc1 (stereo not drawn)	5535	0	2	3
CCNC(=S)NNC(=O)c1cc(C)on1	21335*	5	6	0
CC(Sc1nnnn1C)C(=O)Nc1nc(-c2ccc(F)c(F)c2)cs1 (stereo not drawn)	9559	-4	-10	2
O=C(COC(=O)Cc1cccc(F)c1)NC(=O)NC1CCCCC1	4958	0	2	-1

Assay outcomes deposited in PubChem by NMMLSC.
